# Source: PubChem BioAssay (EPA / NIEHS)
# “And” between values parts separate entries of the source, which are not always exact repeats. Identical values can stand only once. Inconclusive results are not listed. More than one record can exist for a structure, and the calls need not agree. The source made the active and inactive calls. Rule for the calls, unless noted: active = hit-call score of the fitted dose curve at least 0.9, where 1 is the maximum; inactive = score below 0.9.
# What was measured:
# [1] = CCTE_Shafer_MEA_dev_active_electrodes_number: CCTE's Neural Network Formation Assay for Number of Active Electrodes, Shafer Lab (AID 2284040; active = hit-call score of the fitted dose curve at least 0.9, where 1 is the maximum;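 for AC50: potency for loss of active electrodes versus DMSO so lower counts are hits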)
# Outline: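 Primary rat cortical neurons on 16-electrode MEA wells, exposed from day 0 through day 12 with compound renewed at DIV 5 and 9 feeds. Active electrodes (mean firing ≥5 spikes/min) counted at DIV 5, 7, 9, 12; trapezoidal AUC across days, loss-of-signal versus DMSO.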
# [2] = CCTE_Shafer_MEA_dev_burst_rate: CCTE's Neural Network Formation Assay for Burst Rate, Shafer Lab (AID 2284042);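 for AC50: potency for loss of burst rate below DMSO control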
# Outline: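 Cells plated, treated day 0; recorded DIV 5, 7, 9, 12; fed and re-treated DIV 5, 9. Endpoint: bursts per recording time, active-electrode well mean, trapezoidal AUC, fitted in decreasing direction against DMSO baseline.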
# [3] = CCTE_Shafer_MEA_dev_bursting_electrodes_number: CCTE's Neural Network Formation Assay for Number of Bursting Electrodes, Shafer Lab (AID 2284043; active = hit-call score of the fitted dose curve at least 0.9, where 1 is the maximum;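 for AC50: potency is for loss of bursting electrodes relative to DMSO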)
# Outline: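 Read-out is the per-well number of electrodes bursting at least once every 2 minutes, recorded on days 5, 7, 9 and 12 and collapsed by trapezoidal area under the curve. Cultures were primary rat cortical neurons on MEA plates, treated continuously from plating.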
# [4] = CCTE_Shafer_MEA_dev_per_burst_interspike_interval: CCTE's Neural Network Formation Assay for Burst Interspike Interval, Shafer Lab (AID 2284044);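 note: mean spike spacing inside bursts as AUC over recordings on days 5 7 9 12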
# Outline: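 Rat cortical primary cultures, 16 electrodes/well; compound from plating, renewed with full media change DIV 5 and 9. Spikes via adaptive detector; per-burst ISI well-mean over active bursting electrodes; AUC of DIV 5/7/9/12 recordings; loss-direction fit vs DMSO.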
# [5] = CCTE_Shafer_MEA_dev_burst_duration_mean: CCTE's Neural Network Formation Assay for Mean Burst Duration, Shafer Lab (AID 2284045)
# Outline: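 Read-out: average first-to-last-spike interval within single-electrode bursts, averaged over bursting electrodes per well, then summarised as area under the curve across days 5, 7, 9 and 12. Developing rat cortical networks were exposed from day 0.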
# [6] = CCTE_Shafer_MEA_dev_interburst_interval_mean: CCTE's Neural Network Formation Assay for Mean Interburst Interval, Shafer Lab (AID 2284046);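 note: well-mean interburst interval of bursting electrodes as AUC over four recording days; curve fitted for decrease in interburst interval relative to DMSO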
# Outline: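 Developing rat cortical networks on 48-well MEAs receive compound from the day of plating. Burst intervals from each active electrode are averaged per well, and AUC over the recording days is fitted in the negative direction against DMSO.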
# [7] = CCTE_Shafer_MEA_dev_inter_network_spike_interval_mean: CCTE's Neural Network Formation Assay for Mean Inter-network Spike Interval, Shafer Lab (AID 2284047)
# Outline: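 Rat cortical cultures, 1.5 x 10^5 cells/well on 48-well MEA plates; continuous exposure days 0–12, medium and compound refreshed DIV 5, 9. Mean time between consecutive network-spike peaks; AUC across DIV 5/7/9/12; DMSO baseline, negative fitting direction.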
# [8] = CCTE_Shafer_MEA_dev_network_spike_number: CCTE's Neural Network Formation Assay for Number of Network Spikes, Shafer Lab (AID 2284048);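 note: synchronized bursts across electrodes counted on days 5 7 9 12 and integrated as AUC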;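 for AC50: fit as a loss of signal meaning fewer network spikes than DMSO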
# Outline: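 Developing networks of primary rat cortical neurons are treated over 12 days starting at plating, with media and compound fully replaced on DIV 5 and 9. Network spike counts from four recording days are integrated as trapezoidal AUC.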
# [9] = CCTE_Shafer_MEA_dev_network_spike_peak: CCTE's Neural Network Formation Assay for Mean Number of Electrodes in Network Spike, Shafer Lab (AID 2284049);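 for AC50: fitted for loss of signal meaning fewer electrodes in network spikes than DMSO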
# Outline: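 Rat cortical primary culture, 1.5 x 10^5 cells/well, 48-well MEA (16 electrodes/well). Dosing day 0 through DIV 12, full media/compound exchange DIV 5, 9. AxIS adaptive spike detection; AUC over days 5/7/9/12; loss-of-signal vs DMSO.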
# [10] = CCTE_Shafer_MEA_dev_network_spike_duration_std: CCTE's Neural Network Formation Assay for Standard Deviation of Network Spike Duration, Shafer Lab (AID 2284052);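 note: area under curve of spike duration SD across recording days 5 to 12; hits are decreases in network spike duration SD versus DMSO vehicle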
# Outline: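 Read-out is the trapezoidal area-under-the-curve across recordings made on days 5, 7, 9 and 12, fitted in the negative direction against DMSO baseline. Neurons were primary rat cortical cells treated from day 0, with treatment renewed at each feed.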
# [11] = CCTE_Shafer_MEA_dev_per_network_spike_spike_number_mean: CCTE's Neural Network Formation Assay for Mean Number of Spikes in a Network Spike, Shafer Lab (AID 2284053);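 for AC50: fitted as decrease in spikes per network spike relative to DMSO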
# Outline: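 Continuous twelve-day exposure of developing rat cortical networks grown over 16 microelectrodes per well; spontaneous firing is captured at four time points, and the per-network-spike spike number is integrated over development by trapezoidal AUC.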
# [12] = CCTE_Shafer_MEA_dev_per_network_spike_spike_percent: CCTE's Neural Network Formation Assay for Percent of Spikes in a Network Spike, Shafer Lab (AID 2284054)
# Outline: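 Rat primary cortical cultures, 1.5 x 10^5 cells/well on MEA. Continuous compound exposure d0–12, medium/compound renewed DIV 5, 9. Network-spike spike % (0.05 s peak window), AUC over 4 recordings, DMSO baseline.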
# [13] = CCTE_Shafer_MEA_acute_AB: CCTE's Alamar Blue Assay for Cytotoxicity in the Neural Acute Assay, Shafer Lab (AID 2284069; active = hit-call score of the fitted dose curve at least 0.9, where 1 is the maximum;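 note: active compounds lower the viability signal compared with DMSO wells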)
# Outline: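 Metabolic activity in chemically exposed rat cortical neurons (MEA cultures, day 13/15 post-plating) measured via CellTiter Blue resazurin reduction, 544/590 nm fluorescence; fitted relative to DMSO, with signal loss indicating reduced viability.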
# [14] = CCTE_Shafer_MEA_dev_mutual_information_norm: CCTE's Neural Network Formation Assay for Mutual Information Normalization, Shafer Lab (AID 2284091);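 for AC50: mutual information between electrodes summarised as area under curve across four recording days; potency is for a decrease in mutual information relative to DMSO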
# Outline: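 Developing rat cortical networks on 16-electrode MEA wells are treated throughout formation (DIV 0–12). Shared electrode information is recorded four times, converted to area-under-curve, and fitted for decreases against DMSO vehicle.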
# [15] = molecular target: Estrogen receptor (Homo sapiens) (UniProt P03372); test: CCTE_Deisenroth_AIME_384WELL_LUC_Shift: CCTE's 384-well Estrogen Receptor Transactivation Assay with AIME metabolic competence data shift (ERTA luciferase; difference in metabolism positive and negative), Deisenroth Lab (AID 2284041);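 note: shift is response with S9 minus without S9 so positive means metabolism raised ER signal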
# Sequence of Estrogen receptor (Homo sapiens) (P03372 whole entry, looked up): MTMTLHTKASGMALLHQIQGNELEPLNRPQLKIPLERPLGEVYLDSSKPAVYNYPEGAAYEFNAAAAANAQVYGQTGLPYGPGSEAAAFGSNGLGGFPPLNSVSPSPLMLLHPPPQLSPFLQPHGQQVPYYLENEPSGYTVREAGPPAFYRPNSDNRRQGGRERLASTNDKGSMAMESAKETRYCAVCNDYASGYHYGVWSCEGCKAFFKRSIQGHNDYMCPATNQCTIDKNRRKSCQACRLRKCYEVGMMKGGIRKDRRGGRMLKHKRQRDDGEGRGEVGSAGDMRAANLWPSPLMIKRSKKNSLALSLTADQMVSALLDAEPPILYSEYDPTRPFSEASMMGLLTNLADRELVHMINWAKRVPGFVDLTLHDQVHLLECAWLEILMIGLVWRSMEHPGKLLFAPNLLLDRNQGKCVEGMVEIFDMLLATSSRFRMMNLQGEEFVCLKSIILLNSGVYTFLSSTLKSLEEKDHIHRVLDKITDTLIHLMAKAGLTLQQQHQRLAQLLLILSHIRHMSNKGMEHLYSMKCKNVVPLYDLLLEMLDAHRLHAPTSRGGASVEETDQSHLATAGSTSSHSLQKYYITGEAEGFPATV
# Outline: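 Test chemicals (0.002–200 uM, 10-point) were pre-incubated 2 h with alginate microspheres containing phenobarbital/beta-naphthoflavone-induced male Sprague Dawley rat liver S9 or water, then medium was transferred to VM7Luc4E2 cells for 24 h luciferase readout; shift = S9-positive minus S9-negative normalized response.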
# [16] = CCTE_Shafer_MEA_acute_LDH: CCTE's Lactate Dehydrogenase Assay for Cytotoxicity in the Neural Acute Assay, Shafer Lab (AID 2284086; active = hit-call score of the fitted dose curve at least 0.9, where 1 is the maximum;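 note: active means LDH release rises above DMSO vehicle level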)
# Outline: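 Medium from rat cortical neuron MEA cultures sampled right after the 40 min compound-exposure recording; released LDH measured by absorbance at 490 nm. Analyzed as signal gain relative to DMSO.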
# [17] = test system: DIO2 (gene 1734); test: CCTE_GLTED_hDIO2: CCTE's human Deiodinase 2 (DIO2) Inhibition Assay, Great Lakes Toxicology and Ecology Division (GLTED) Lab (AID 2284050; active = hit-call score of the fitted dose curve at least 0.9, where 1 is the maximum)
# Outline: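 Cell-free human DIO2 incubated 3 h with chemical; liberated iodide quantified by Sandell-Kolthoff absorbance. Triplicate plates; loss of signal fitted vs DMSO.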
# [18] = test system: DIO3 (gene 1735); test: CCTE_GLTED_hDIO3: CCTE's human Deiodinase 3 (DIO3) Inhibition Assay, Great Lakes Toxicology and Ecology Division (GLTED) Lab (AID 2284055; active = hit-call score of the fitted dose curve at least 0.9, where 1 is the maximum;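 note: potency is for inhibition seen as loss of released iodide signal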)
# Outline: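 Human DIO3 from an adenovirus expression system is incubated 3 h with test chemical. Released iodide is quantified by Sandell-Kolthoff absorbance, in triplicate plates. Loss of signal is fitted relative to DMSO.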
# [19] = UKN5_HCS_SBAD2_cell_viability: Viability Assessment in the University of Konstanz (UKN) Leist Lab Neurite Outgrowth Assay in human iPSC-derived immature Dorsal Root Ganglia Neurons (UKN5) (AID 2284056)
# Outline: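 iPSC-derived immature peripheral neurons (SBAD2) seeded on Matrigel with CHIR99021, SU5402 and DAPT, dosed 1 h later for 24 h. Viability from Hoechst H-33342 and calcein-AM live staining, high-content imaging; bidirectional fit versus DMSO.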
# [20] = UKN5_HCS_SBAD2_neurite_outgrowth: University of Konstanz (UKN) Leist Lab Neurite Outgrowth Assay in human iPSC-derived immature Dorsal Root Ganglia Neurons (UKN5) (AID 2284070); details: actives raise or lower the signal
# Outline: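 SBAD2 iPSC-derived immature peripheral neurons on Matrigel, 100.000 cells/cm2, medium with CHIR99021 (1.5 uM), SU5402 (5 uM), DAPT (5 uM); compound added 1 h post-seeding for 24 h. Calcein-AM neurite area by high-content imaging; Hoechst H-33342 viability; bidirectional fit vs DMSO.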
smiles,measurement,setting,value
CNC(=O)Oc1cccc2ccccc12,AC50,[1],15 µM (active)
same,AC50,[2],4.84 µM (active)
same,outcome,[2],inactive
same,AC50,[3],15 µM (active)
same,outcome,[4],inactive
same,outcome,[5],inactive
same,outcome,[6],inactive
same,outcome,[7],inactive
same,AC50,[8],1 µM (active)
same,outcome,[8],inactive
same,AC50,[9],20.3 µM (active) and 22.6 µM (active)
same,outcome,[10],inactive
same,AC50,[11],20.1 µM (active)
same,outcome,[11],inactive
same,AC50,[12],15 µM (active) and 5.05 µM (active)
same,outcome,[13],inactive
same,AC50,[14],8.41 µM (active) and 15 µM (active)
COC(=O)N(C(=O)N1CO[C@@]2(C(=O)OC)Cc3cc(Cl)ccc3C2=N1)c1ccc(OC(F)(F)F)cc1,AC50,[1],21.2 µM (active)
same,outcome,[15],inactive
same,outcome,[2],inactive
same,AC50,[3],15 µM (active)
same,outcome,[4],inactive
same,outcome,[5],inactive
same,outcome,[6],inactive
same,outcome,[7],inactive
same,outcome,[8],inactive
same,AC50,[9],25.9 µM (active)
same,outcome,[10],inactive
same,outcome,[11],inactive
same,AC50,[12],15 µM (active)
same,outcome,[16],inactive
same,outcome,[14],inactive
CCCCC(C#N)(Cn1cncn1)c1ccc(Cl)cc1 (centres undefined),outcome,[15],inactive
CC1(C)CON(Cc2ccccc2Cl)C1=O,AC50,[15],37.7 µM (active)
COP(=S)(OC)Oc1ccc([N+](=O)[O-])c(C)c1,outcome,[1],inactive
same,outcome,[15],inactive
same,outcome,[2],inactive
same,outcome,[3],inactive
same,outcome,[4],inactive
same,outcome,[5],inactive
same,outcome,[6],inactive
same,outcome,[7],inactive
same,outcome,[8],inactive
same,outcome,[9],inactive
same,outcome,[10],inactive
same,outcome,[11],inactive
same,outcome,[12],inactive
same,outcome,[14],inactive
CCCCOCN(C(=O)CCl)c1c(CC)cccc1CC,outcome,[15],inactive
same,AC50,[17],17.6 µM (active)
same,AC50,[18],37.6 µM (active)
CC(C)N1C(=O)N(c2ccccc2)CSC1=NC(C)(C)C,outcome,[15],inactive
same,outcome,[13],inactive
same,outcome,[16],inactive
CCOc1nc(F)cc2nc(S(=O)(=O)Nc3c(Cl)cccc3Cl)nn12,outcome,[15],inactive
same,outcome,[13],inactive
CC1(C)CCC(=Cc2ccc(Cl)cc2)C1(O)Cn1cncn1 (centres undefined),outcome,[13],inactive
same,outcome,[16],inactive
CCCCC(O)(Cn1cncn1)c1ccc(Cl)cc1Cl (centres undefined),outcome,[15],inactive
same,outcome,[16],inactive
Cc1nc(N(C)C)nc(OC(=O)N(C)C)c1C,AC50,[17],44.6 µM (active)
same,AC50,[18],10 µM (active)
same,outcome,[16],inactive
N#Cc1c[nH]cc1-c1cccc2c1OC(F)(F)O2,outcome,[16],inactive
Nc1c(Cl)c(Cl)nc(C(=O)O)c1Cl,AC50,[15],5.4 µM (active)
CCOc1nc(C(Cl)(Cl)Cl)ns1,outcome,[15],inactive
CCC(C)n1c(=O)[nH]c(C)c(Br)c1=O (centres undefined),outcome,[15],inactive
OC(c1ccc(Cl)cc1)(c1ccc(Cl)cc1)C(Cl)(Cl)Cl,AC50,[17],76.4 µM (active)
same,AC50,[18],15.8 µM (active)
same,outcome,[13],inactive
same,outcome,[16],inactive
Clc1nc(Cl)nc(Nc2ccccc2Cl)n1,outcome,[13],inactive
same,outcome,[16],inactive
COC(=O)NC(=S)Nc1ccccc1NC(=S)NC(=O)OC,outcome,[15],inactive
CCCC(=NOCC)C1=C(O)CC(CC(C)SCC)CC1=O (centres undefined),outcome,[15],inactive
same,outcome,[16],inactive
Clc1cccc(C(Cl)(Cl)Cl)n1,outcome,[15],inactive
Cc1ccc(N=CN(C)C=Nc2ccc(C)cc2C)c(C)c1,outcome,[15],inactive
same,outcome,[13],inactive
COP(=S)(OC)SCn1nnc2ccccc2c1=O,outcome,[15],inactive
same,outcome,[2],inactive
same,outcome,[3],inactive
same,outcome,[4],inactive
same,outcome,[5],inactive
same,outcome,[6],inactive
same,outcome,[7],inactive
same,outcome,[8],inactive
same,AC50,[9],15 µM (active)
same,outcome,[10],inactive
same,AC50,[11],24.9 µM (active)
same,AC50,[12],4.18 µM (active)
same,AC50,[19],47.2 µM (active)
same,outcome,[13],inactive
same,AC50,[20],35.1 µM (active)
same,outcome,[16],inactive
same,AC50,[14],4.99 nM (active)
CC(C)Nc1nc(Cl)nc(NC(C)C)n1,outcome,[15],inactive
Cc1cc(C)nc(Nc2ccccc2)n1,outcome,[15],inactive
CC(C)C1(C)N=C(c2ncccc2C(=O)O)NC1=O (centres undefined),outcome,[13],inactive
same,outcome,[16],inactive
O=c1n(Cl)c(=O)n(Cl)c(=O)n1Cl,outcome,[15],inactive
CN=C=S,outcome,[15],inactive
COCC(=O)N(c1c(C)cccc1C)C(C)C(=O)OC (centres undefined),outcome,[16],inactive
Cn1c(-c2ccccc2)cc(-c2ccccc2)[n+]1C,outcome,[13],inactive
same,outcome,[16],inactive
Nc1c(Cl)c(F)nc(OCC(=O)O)c1Cl,outcome,[13],inactive
same,outcome,[16],inactive
CCOP(=S)(OCC)Oc1nc(Cl)n(C(C)C)n1,outcome,[15],inactive
CC(C)N1C(=O)c2ccccc2NS1(=O)=O,outcome,[15],inactive
same,outcome,[16],inactive
COCc1cnc(C2=NC(C)(C(C)C)C(=O)N2)c(C(=O)O)c1 (centres undefined),outcome,[15],inactive
COCC(C)N(C(=O)CCl)c1c(C)csc1C (centres undefined),outcome,[15],inactive
CCOc1cc(C(C)(C)C)ccc1C1COC(c2c(F)cccc2F)=N1 (centres undefined),outcome,[16],inactive
COc1ccc(-c2ccccc2)cc1NNC(=O)OC(C)C,outcome,[15],inactive
